# Sampled rows, rich in hits. Any-hit rate of the full collection: about 11%.
# ALDH1A1 block: blocks purified human ALDH1A1 activity. Potency, µM (top dose mostly 75.3 µM), for the others: at the top dose activity, negative = inhibition, actives largely listed as inhibitors. Purified ALDH1A1, NADH fluorescence, propionaldehyde substrate. P00352. 7.3% of 220,000 active;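 note: potency is the fitted concentration of half-maximal effect; plate controls were no enzyme wells and a reference inhibitor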
# Target sequence (P00352 whole entry, looked up): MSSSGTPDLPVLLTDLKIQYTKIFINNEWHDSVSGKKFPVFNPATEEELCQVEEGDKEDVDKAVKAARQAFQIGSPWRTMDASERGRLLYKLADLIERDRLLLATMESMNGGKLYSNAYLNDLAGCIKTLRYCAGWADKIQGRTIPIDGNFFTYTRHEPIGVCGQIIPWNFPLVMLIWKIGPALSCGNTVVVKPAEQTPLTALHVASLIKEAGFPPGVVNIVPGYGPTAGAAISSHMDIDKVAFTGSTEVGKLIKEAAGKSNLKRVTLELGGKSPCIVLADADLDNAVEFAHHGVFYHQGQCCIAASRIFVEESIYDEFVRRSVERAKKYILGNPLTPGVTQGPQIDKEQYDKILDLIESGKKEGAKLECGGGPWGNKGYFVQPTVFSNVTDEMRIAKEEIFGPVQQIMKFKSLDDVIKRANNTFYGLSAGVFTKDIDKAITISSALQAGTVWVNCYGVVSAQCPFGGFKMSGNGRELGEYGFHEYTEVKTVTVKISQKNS
# HPGD inh: inhibitors of human 15-hydroxyprostaglandin dehydrogenase (HPGD); AID 894; purified HPGD, NADH fluorescence kinetic, PGE2 substrate; Potency, µM, inactives show at the top dose activity change, negative = inhibition, hits mostly inhibitors; P15428; 4.3% of 150,000 active; note: potency is the fitted concentration of half-maximal effect
#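 20 nM HPGD preincubated 15 min at room temperature with compound in 50 mM Tris-HCl pH 8, 0.01% Tween 20. Started with 1 mM NAD+ and 30 uM prostaglandin E2; NADH fluorescence (360/450 nm) read 5 times over 30-s intervals, last minus first.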
# KDM4E inh: JMJD2E (human) inhibition. B2RXH2. JMJD2E catalytic domain, FDH-coupled NADH fluorescence (FDH is formaldehyde dehydrogenase). Potency, µM (doses to about 57.1 µM), inactives show at the top dose activity change, negative = inhibition, most hits filed as inhibitors. 1.6% of 230,000 active. AID 2147;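 note: potency is the fitted concentration of half-maximal effect; 0% = wells with enzyme and -100% = buffer wells without enzyme; nearly all actives have a fitted effect of over 50% in size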
# PNC assembly inh: inhibitors of perinucleolar compartment assembly | PC3M PTB-GFP, PNC prevalence imaging, 16 h; active compounds read low | activity change (PNC), negative = inhibition, % at 10 µM | 3.1% of 140,000 active;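 active = readout at or below -70, meaning at least 70% loss of cells showing the perinucleolar compartment, a nuclear body marking cancer cells; inconclusive = readout between -30 and a set limit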;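 note: plate controls were DMSO wells for no effect and camptothecin positive control wells for full effect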
#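 Compounds are pinned in duplicate onto adhered PC3M cells stably expressing GFP-tagged PTB and incubated 16 h at 37 C. Cells are then fixed, nuclei stained with Hoechst, and PNC-positive cells counted.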
# * = called active by the depositor; ? = inconclusive; . = no result shown; ! = a repeat was not active; [ ] = dose if it differs, or a comment. Unless noted, calls come from the whole dose curve; as a rule, active = well fitted inhibition curve with a large enough effect (not every such curve was filed as active); inconclusive = small, poorly fitted or top-dose-only effect, or another doubt; inactive = no such curve, though single readings can be large or run the other way. Unless noted, % is set by controls: 0 for no effect and ±100 for the full control effect.
SMILES,ALDH1A1 block,HPGD inh,KDM4E inh,PNC assembly inh
COc1cc(OC)cc(C(=O)NC(=S)Nc2ccc(Cl)c(C(=O)O)c2)c1,-4%,-10%,?,32
CSc1nc(-c2ccc(Cl)cc2Cl)[nH]c(=O)c1C#N,15%,2.5µM*,10%,?
O=C(NCC1CCCO1)c1sc(=S)n2c1[nH]c(=O)c1ccc(C(=O)N3CCCCC3)cc12 (centres undefined),?,0.45µM*,3%,-22
Fc1ccc(N2CCN(Cc3cn[nH]c3-c3ccccc3)CC2)cc1,14µM*,.,-3%,.
COc1ccccc1CNC(=O)c1ccc(Br)o1,?,40µM*,-4%,?
Nc1nnn(CC(=O)N/N=C/c2cccc(Cl)c2)n1,.,.,-1%,.
Oc1c(Cl)cc(CN(Cc2cc(Cl)c(O)c(Cl)c2)C2CCCCC2)cc1Cl,5%[13.5 µM],-3%,.,.
O=C(O)/C(Cc1cn[nH]n1)=N\O,?,-6%,.,.
Cc1nc(NC(C)(C)CO)c([N+](=O)[O-])cc1[N+](=O)[O-],3%,-5%,9%,-119*
CSc1nncc(/C(C)=N\Nc2ccccc2C)n1,?,-9%,-13%,21
Cn1cccc1Cc1nnc(SCC(=O)Nc2ccc3c(c2)OCCO3)n1CCc1ccccc1,14µM*,-16%,-16%,?
CC(=O)NNC(=O)c1cc2sccc2s1,8%,.,-6%,.
Cc1sc2ncn(CC(=O)N3CCOCC3)c(=O)c2c1-c1ccccc1,1%,.,-3%,.
CC(C)c1ccc(Cn2ccc3c4c(N)nc(NC5CC5)nc4ccc32)cc1,2%,?,?,.
O=C(O)[C@H]1O[C@H]1C(=O)O,8%[13.5 µM],-3%,.,.
COc1cc(C(c2sc3nc(C)nn3c2O)N2CCc3ccccc3C2)cc(OC)c1OC (centres undefined),?,-11%,1%,?
COc1ccc(OC)c(C2=Nn3c(nnc3-c3ccco3)SC2)c1,-5%,28µM*,-1%,38
O=C(CN1CCC(C(=O)c2cccc(Cl)c2)CC1)Nc1ccc(C(=O)O)cc1,11%,.,-18%,.
COc1ccc2nc(SCC(=O)Nc3ccccc3C)[nH]c2c1,?,-20%,-1%,-16
N#C/C(=C\c1ccccc1[N+](=O)[O-])C(=O)NC1CCCCC1,7.1µM*,.,-14%,.
CC1CC(C)(C)Nc2ccc(N=O)cc21 (centres undefined),10µM*,.,-3%,.
Fc1ccc(NC(=S)Nc2cccnc2)cc1Cl,28µM*,.,?,.
O=C(C1Cc2ccccc2O1)N1CCCCC1 (centres undefined),-3%,25µM*,-6%,7
C/C(N)=C(/C#N)C(=O)CSc1nc2ccccc2c(=O)n1CCCO,?,-6%,1%,?
O=C(O)CSCC(=O)Nc1ccc(S(=O)(=O)N2CCCCC2)cc1,-4%,-7%,8%,13
SMILES,ALDH1A1 block,HPGD inh,KDM4E inh,PNC assembly inh
COc1cccc(/C=N\NC(=O)Cn2nnc3ccccc32)c1O,10%,.,28µM*,.
O=C(N/N=C/c1ccc(O)cc1)c1cccc(N/N=C/c2ccc(O)cc2)c1,22µM*,.,-7%,.
Cn1c(N)c(C(=O)COC(=O)CN2C(=O)c3ccccc3C2=O)c(=O)n(C)c1=O,-4%,2%,7%,7
Clc1ccc(-c2csc(N/N=C/c3ccco3)n2)cc1,.,.,-13%,.
Cc1ccc(C(=O)N2CCCC2)cc1Br,12%,20µM*,5%,-4
O=[N+]([O-])c1ccc(Cl)c(/C=N/N2CCN(c3ccccc3)CC2)c1,-4%,-24%,15%,7
COc1cc(NCCC(=O)c2cccs2)c(OC)cc1Cl,1.4µM*,.,-11%,.
CCCCC/C=C\C/C=C\CCCCCCCC(=O)O,18µM*!,8.9µM*!,2%,.
COCc1[nH][nH]c(=O)c1/C=N/N1CCOCC1,-12%,.,-10%,.
CC(C)N(C(=O)COC(=O)CNC(=O)c1ccc(Br)cc1)c1ccccc1,4%,-14%,-1%,?
C=C1CC[C@H](O)C/C1=C/C=C1\CCC[C@]2(C)C([C@H](C)CC[C@@H](O)C(C)(C)O)CC[C@@H]12 (some centres undefined),1%,.,.,.
COc1ccc(/C=C2/SC(=O)N(CCNC(=O)C3CCCN3C(=O)c3cccs3)C2=O)cc1 (centres undefined),-13%,?,-5%,-100*
CCN(CC)c1ccc(NC(=O)CCS(=O)(=O)c2cccc3nsnc23)c(C)c1,28µM*,.,-4%,.
CCC(=O)NC(=S)Nc1ccc(NC(=S)NC(=O)c2ccccc2)cc1,25µM*,.,3%,.
CCc1ccc(C(=O)Nc2cc(C)ccc2F)s1,13%,.,5%,.
CCOc1cc(CNCCO)cc(Br)c1OCc1ccccc1Cl,-11%,-11%,-3%,?
O=C1NN(c2ccc(F)cc2)C(=O)/C1=C/c1cccs1,25µM*,.,-1%,.
Cc1cccc(N2CCN(C(=O)C3CCCCC3)CC2)c1C,-11%,-14%,2%,-30
Cc1cc(F)ccc1NCc1ccc([N+](=O)[O-])cc1,8%,.,-2%,.
S=c1[nH]nc(C2CCCCC2)n1/N=C/C(Cl)=C\c1ccccc1,5%,-27%,-3%,-27
Cc1cc(N2CCC(C(=O)N3CCN(c4cccc(C)c4C)CC3)CC2)n2ncnc2n1,4µM*,-23%,-13%,26
O=C(C1CC(c2ccc(F)cc2)=NO1)N1CCCCC1 (centres undefined),1%,-15%,5%,?
Nc1nc(F)cc(N2CCCCCC2)n1,10%,.,0%,.
O=C(CCc1ccccc1)N1CCN(c2ccc([N+](=O)[O-])cc2)CC1,2.2µM*,.,-28%,.
Cc1cc(C)c(C)c(S(=O)(=O)N[C@@H](C)C(=O)OCC(N)=O)c1C,2%,.,0%,.
SMILES,ALDH1A1 block,HPGD inh,KDM4E inh,PNC assembly inh
COc1ccc(N(C(=O)Cc2cccs2)C2C=CS(=O)(=O)C2)cc1 (centres undefined),28µM*,.,0%,.
CCCOc1ccc(-c2nn(-c3ccccc3)cc2/C=C2\SC(N)=NC2=O)cc1C,-7%,10µM*,7%,7
CC(C)NC[C@H]1CCc2cc(CO)c([N+](=O)[O-])cc2N1,19%[20.9 µM],0%,-2%[25.5 µM],.
CCCOC(=O)c1ccc(NC(=O)C2C3C=CC(O3)C2C(=O)O)cc1 (centres undefined),1.8µM*,?,-6%,25
CCCN1CCN(CCCNC(=O)CCn2nc(-c3ccccc3)ccc2=O)CC1,0%,.,-11%,.
COc1ccc(C2NC(=S)NC(O)(C(F)(F)F)C2C(=O)c2cccs2)cc1 (centres undefined),10µM*,2%,-10%,17
O=c1nc(/C=C/c2cccn2-c2ccc([N+](=O)[O-])cc2)cc(C(F)(F)F)[nH]1,-1%,.,-1%,.
N#C/C(=C1/CCCCCN1)c1nnc2n1CCCCC2,-9%,-6%,1%,45
COc1ccccc1-n1cc(CN2CCN(CC=C(C)C)C(CCO)C2)cn1 (centres undefined),.,.,2%,.
NCCNc1cccc2ccccc12,?,-10%,.,.
NC1=NC(=Nc2cccc(S(=O)(=O)N3CCOCC3)c2)c2ccccc21,.,.,-1%,.
O=[N+]([O-])c1ccc2nc(SCc3ccccc3Cl)sc2c1,?,-12%,-9%,99
O=C(Nc1ccc(Cl)cn1)c1cc(S(=O)(=O)N2CCCCC2)ccc1Cl,28µM*,-13%,?,-16
CCOC(=O)c1ccc(CNC(=O)C2CCCCC2C(=O)OCC(F)(F)F)o1 (centres undefined),?,-8%,3%,59
